PAFAH2 inh = PAFAH2 enzyme inhibitors, primary screen, biochemical, fluorescence polarization, human. recombinant PAFAH2, FP-rhodamine activity probe. inhibition, % at 3.39 µM. Platelet-activating factor acetylhydrolase 2, cytoplasmic (Homo sapiens), Q99487. 340,000 tested, 0.99% active. AID 492956, 2010;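 active = inhibition above the mean over all tested compounds plus 3 SD, cut at about 30% in these data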;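 note: inhibitors block probe labeling of enzyme so polarization drops; 0% = enzyme with DMSO and 100% = wells lacking PAFAH2 protein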
PP5 inh = PP5 phosphatase inhibitors, primary screen, biochemical, fluorescence; Serine/threonine-protein phosphatase 5 (Homo sapiens), P53041; purified PP5c, OMFP substrate fluorescence; inhibition, % at 6.7 µM; 320,000 tested, 0.18% active; AID 1987, 2009;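 active = inhibition above the campaign's mean inhibition across all tested compounds plus 3 SD, cut at about 9.5% in these data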;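 note: 0% = DMSO only and 100% = 100 µM cantharidin control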
PAFAH1B2 FP inh = PAFAH1B2 enzyme inhibitors, primary screen, biochemical, fluorescence polarization, human; Platelet-activating factor acetylhydrolase IB subunit alpha2 (Homo sapiens), P68402; recombinant PAFAH1B2, FP-rhodamine activity probe; inhibition, % at 3.39 µM; 340,000 tested, 1.2% active;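 active = inhibition above the mean of all tested compounds plus 3 SD, cut at about 24% in these data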;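 note: 0% = enzyme with DMSO and 100% = wells lacking PAFAH1B2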
Target sequence (P68402 whole entry, looked up): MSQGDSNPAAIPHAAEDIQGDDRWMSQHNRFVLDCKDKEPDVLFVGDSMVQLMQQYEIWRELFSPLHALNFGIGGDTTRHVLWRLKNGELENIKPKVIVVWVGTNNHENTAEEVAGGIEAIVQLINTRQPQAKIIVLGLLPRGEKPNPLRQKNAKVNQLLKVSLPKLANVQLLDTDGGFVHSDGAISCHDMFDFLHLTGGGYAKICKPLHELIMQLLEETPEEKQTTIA
PP1 counter = PP1-alpha phosphatase inhibitors, primary screen, counter-screen for PP5 inhibitor project, biochemical, fluorescence, OMFP substrate, single point; Serine/threonine-protein phosphatase PP1-alpha catalytic subunit (Homo sapiens), P62136; purified PP1alpha; inhibition, % at 6.7 µM; 320,000 tested, 0.9% active;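 active = inhibition above the mean inhibition of all tested compounds plus 3 SD, computed separately for each screening campaign, cut at about 15% in these data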
PAFAH1B3 FP inh = PAFAH1B3 enzyme inhibitors, primary screen, biochemical, fluorescence polarization, human; recombinant PAFAH1B3, FP-rhodamine probe; 340,000 tested, 0.28% active; inhibition, % at 3.39 µM;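 active = inhibition above the screen-wide average of all tested compounds plus 3 SD, cut at about 25% in these data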;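 note: 0% = enzyme with DMSO only and 100% = wells lacking PAFAH1B3 protein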
Target sequence (Q15102 whole entry, looked up): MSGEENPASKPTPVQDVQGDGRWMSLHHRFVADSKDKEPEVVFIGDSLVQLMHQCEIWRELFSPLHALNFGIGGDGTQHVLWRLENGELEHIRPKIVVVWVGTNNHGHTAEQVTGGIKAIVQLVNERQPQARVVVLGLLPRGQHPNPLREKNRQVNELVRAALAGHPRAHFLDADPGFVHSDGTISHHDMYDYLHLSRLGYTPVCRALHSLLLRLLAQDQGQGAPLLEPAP
pPAFAH inh = pPAFAH enzyme inhibitors, primary screen, biochemical, fluorescence polarization, human | recombinant pPAFAH, FP-rhodamine probe fluorescence polarization | inhibition, % at 3.39 µM | AID 463082, 2010 | 330,000 tested, 1.5% active | Platelet-activating factor acetylhydrolase (Homo sapiens), Q13093;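 active = inhibition above the mean inhibition across the screen plus 3 SD, cut at about 25% in these data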;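 note: inhibitors block binding of the rhodamine activity-based probe so polarization drops; 0% = enzyme with DMSO and 100% = wells lacking pPAFAH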
pPAFAH confirm = pPAFAH (PLA2G7) enzyme inhibitors, confirmation, biochemical, fluorescence polarization, human; inhibition, % at 3.39 µM; AID 463230, 2010; shares compounds with pPAFAH inh; 2,300 tested, 72% active; recombinant pPAFAH, FP-Rh probe fluorescence polarization;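 active = mean inhibition of the triplicate above the hit cutoff set for the earlier primary screen, cut at about 25% in these data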;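 note: 0% = enzyme with DMSO and 100% = wells lacking pPAFAH enzyme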
* marks the source's active call; other numbers are inactive results; i = inactive; . = no result given. Hits are enriched below; roughly 3.4% of the tested compounds scored in any of these assays.

SMILES | PAFAH2 inh | PP5 inh | PAFAH1B2 FP inh | PP1 counter | PAFAH1B3 FP inh | pPAFAH inh | pPAFAH confirm
COc1ccc(S(=O)(=O)/N=C2/NC(=O)/C(=C\c3ccco3)S2)cc1 | -4 | -1 | -3 | 1 | 18 | 35* | 21
CN(C)c1ccc(N/C=C/C(=O)c2ccccc2)cc1 | 3 | 5 | 4 | 3 | -4 | 39* | 6
Cc1ccc(N/N=C/c2c(O)cc(C)oc2=O)cc1 | 5 | -3 | 6 | 0 | 3 | 2 | .
COC(=O)CSc1ncnc2c(C)csc12 | . | -2 | . | -2 | . | 2 | .
N#C/C(=C(/O)c1ccc2c(c1)OCO2)c1nc2cc(C(F)(F)F)ccc2s1 | 19 | 4 | 89* | 1 | 11 | 38* | 60*
CC(NCC(=O)NC(=O)NC1CCCC1)c1ccc(Cl)cc1Cl (stereo unspecified) | 11 | 3 | 8 | 1 | 10 | 58* | 3
Cc1ccc(S(=O)(=O)N(C)c2ccc(C(=O)Nc3c(C)n(C)n(-c4ccccc4)c3=O)cc2)cc1 | 8 | 0 | 11 | 9 | -1 | 3 | .
N#Cc1ccc(S(=O)(=O)NC2CC2)cc1 | 5 | -1 | -2 | -5 | 6 | 2 | .
Oc1c(Br)cc(/C=N/NC(=S)NCc2ccco2)cc1Br | 22 | -1 | 15 | 2 | -2 | 41* | 57*
COc1ccc(CCOC(=O)c2ccc(NC(=O)CC#N)cc2)cc1 | -4 | 2 | -3 | -2 | -10 | 53* | 2
Cc1cc(N/N=C/c2cccc(F)c2)nc(NCc2ccccc2)n1 | 15 | 2 | 2 | 9 | 0 | 2 | .
O=C1C(O)=CC(=C(c2ccccc2)c2ccccc2)c2ccccc21 | -2 | . | 7 | . | 10 | . | .
CCOC(=O)C(C)/C(C)=N/NC(=O)c1cc2ccccc2cc1O (stereo unspecified) | 4 | 1 | 2 | 8 | 4 | 46* | 4
COCc1ccc(C(=O)NC2CCCc3c2cnn3-c2cc(C)cc(C)c2)s1 (stereo unspecified) | -4 | . | -2 | . | 4 | . | .
O=C(COC(=O)c1cc(S(=O)(=O)N2CCOCC2)ccc1F)NCc1ccco1 | -6 | -1 | 2 | 1 | -1 | 9 | .
O=c1nc(/C=C/c2cccn2-c2ccc([N+](=O)[O-])cc2)cc(C(F)(F)F)[nH]1 | 6 | 0 | 9 | 5 | 1 | 36* | 15
O=C(OCC(=O)N1CCN(C(=O)c2ccco2)CC1)c1cc(S(=O)(=O)Nc2ccc(Cl)cc2)ccc1O | 13 | -4 | 33* | -2 | 4 | 62* | 68*
CN(/N=C/c1ccc(O)cc1O)c1nc(-c2ccccc2)cc(-c2ccccc2)n1 | 3 | 5 | -2 | 1 | 16 | 37* | 10
COc1cccc(CNC(=O)c2ccc(C3SCCS3)cc2)c1 | -4 | -1 | -1 | 6 | 6 | 0 | .
Cc1cc(C)cc(OC(C)C(=O)Nc2ccccc2C(=O)NCc2cccnc2)c1 (stereo unspecified) | 1 | 3 | -1 | 2 | 2 | 8 | .
CCSc1nnc(NC(=O)CSc2sc3c(O)cc(=O)[nH]c3c2C#N)s1 | 50* | 1 | 29* | 5 | 17 | 39* | 35*
O=C1S/C(=C\C=C\c2ccco2)C(=O)N1c1ccc(O)cc1 | -4 | -1 | 0 | 4 | 0 | 37* | 6
Cc1ccc(S(=O)(=O)N(C)C)cc1NC(=O)COC(=O)C1(c2ccccc2)CC1 | 7 | 1 | 12 | 1 | 2 | 4 | .
COC(=O)c1ccccc1-c1c2ccc(=N)cc-2oc2cc(N)ccc12 | 148* | i | 134* | i | 149* | 126* | 132*
O=C(NCc1cccnc1)c1ccc(-c2ccccc2[N+](=O)[O-])o1 | -7 | 0 | -5 | -4 | 11 | 56* | 3
SMILES | PAFAH2 inh | PP5 inh | PAFAH1B2 FP inh | PP1 counter | PAFAH1B3 FP inh | pPAFAH inh | pPAFAH confirm
CCCCNC(=O)c1sc(=S)n2c1[nH]c(=O)c1ccccc12 | 38* | 0 | 26* | 2 | 31* | 35* | 63*
Cc1ccc(OCCC(=O)OCC(=O)NC2CCS(=O)(=O)C2)cc1 (stereo unspecified) | 12 | 2 | 3 | -6 | 8 | 4 | .
Cc1occc1C(=O)N1CCN(S(=O)(=O)c2ccc(F)cc2)CC1 | 3 | 1 | 3 | -3 | 4 | 2 | .
OCC[C@@H]1C[C@H](O)[C@@H](O)[C@]2(Cc3ccccc3CO2)O1 | 4 | -1 | -1 | -1 | -1 | -4 | .
Cc1ccc(N2C(=O)CCC(C(=O)O)C2c2cccs2)cc1 (stereo unspecified) | -8 | -2 | 2 | -4 | 7 | -2 | .
COc1cccc(/C=N/Nc2nc3ccccc3[nH]2)c1O | 10 | 1 | 2 | 14 | 7 | 3 | .
COc1ccc(OC)c(NC(=O)COC(=O)c2ccc(-n3cnnn3)cc2)c1 | 8 | 2 | 4 | -5 | 10 | 0 | .
O=c1[nH]c(C2CCN(S(=O)(=O)c3ccc(C(F)(F)F)cc3)CC2)nc2c1nnn2Cc1cccc(F)c1 | -5 | 6 | 3 | -1 | 1 | 5 | .
CC(=O)[C@]1(O)Cc2c(O)c3c(c(O)c2[C@@H](O[C@H]2C[C@H](N)[C@H](O)[C@H](C)O2)C1)C(=O)c1ccccc1C3=O | . | -7 | . | -8 | . | 59* | 69*
Cc1cc(C(=O)CSc2nc(N)cc(=O)[nH]2)c(C)n1-c1ccc(OC(F)F)cc1 | 0 | 0 | 0 | 3 | -1 | 60* | 71*
Cc1ccccc1S(=O)(=O)Cc1ccc(C(=O)NCCCN2CCCC2)o1 | -8 | 0 | 5 | -1 | 0 | 35* | 0
Cc1cccc([N+](=O)[O-])c1NC(=O)COC(=O)C1CC2CCCC(C1)C2=O (stereo unspecified) | 9 | 1 | 3 | -1 | 6 | 3 | .
S=C(Nc1ccc(Cl)c(Cl)c1)N1CCCC1 | 3 | 0 | 0 | 1 | -3 | 2 | .
Cc1[nH]c2ccccc2c1N=Nc1ccccc1C(=O)O | 9 | 4 | 6 | -2 | 20 | 47* | 31*

Assay outcomes from PubChem.
